Compound activity as filed in PubChem BioAssay.
The list is not random: actives were taken first. Their share in the collection is about 9.6%.
Autophagy HCS: autophagy modulation, high-content screen; MEF GFP-LC3 puncta imaging; test concentration mostly 10 µM; calls only at 10 µM (by protocol); hit rate 0.98% among 190,000; AID 463193;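 active = percentage of spot-positive cells more than 3 SD above its plate mean, without a fluorescence outlier flag or 80% toxicity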;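 note: spot-positive cell cutoff set from DMSO-treated cells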
PTEN del growth: suppresses growth of cells with PTEN deletion; HCT116 PTEN-null viability, CellTiter-Glo, 60 h; hits give low values; viability, % at 10 µM; hit rate 1.2% among 140,000;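 active = viability at or below a set limit, 4 SD under the median of all tested compounds, cut at about 3.7% in these data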;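 note: PTEN knockout HCT116 line with beta catenin targeted HCT116 as companion control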
L major viab: reduces viability of Leishmania major promastigotes | resazurin fluorescence viability | inhibition, % at 10 µM | hit rate 9% among 200,000 | AID 1063; in the data active = inhibition above about 50%;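 note: promastigotes grown with compound for 44 hours at 28 °C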
Insulin prom up: MIN6 insulin promoter up-regulation; MIN6 insulin promoter-GFP reporter, high-content imaging; hits give high values; z-score at 5 µM; hit rate 0.3% among 190,000;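 active = z-score above 3 at 5 µM with at least 500 cells counted in the well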
INS promoter inh: TRM-6 insulin promoter activity inhibition | TRM-6 cells (human fetal islet line), insulin promoter-eGFP reporter, imaging; reporter expression induced with tamoxifen | inhibition, % at 2 µM | hit rate 0.9% among 130,000;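 active = inhibition above the mean plus 3 SD, with well images judged a real hit on visual review, cut at about 60% in these data, passing the limit was not always enough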
bCat KO growth: beta-catenin-lacking colon tumor cell growth suppression; HCT116 beta-catenin knockout viability, CellTiter-Glo, 60 h; hits give low values; viability, % at 10 µM; hit rate 1.5% among 140,000;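 active = viability at or under a set limit, the compound median less 4 SD, cut at about 6% in these data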;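 note: 0% = Hyamine 1622 control at 20 µM and 100% = untreated cell control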
* = called active by the depositor.

Screening O=C(Cc1ccccc1)N1CCN(Cc2cccnc2)CC1 returned Autophagy HCS inactive, PTEN del growth 85.9, L major viab -1.0, Insulin prom up 1.49, INS promoter inh 59.4 and bCat KO growth 91.0.
S=C1Nc2ccccc2Sc2ccccc21 was read as Autophagy HCS inactive, L major viab 6.8, Insulin prom up -0.06 and INS promoter inh -44.4.
Screening O=C1NC(=O)C(=Cc2cn(CCOc3ccc4c(c3)OCO4)c3ccccc23)C(=O)N1 returned Autophagy HCS inactive, PTEN del growth 33.4, L major viab 1.1, Insulin prom up 2.49, INS promoter inh 55.6 and bCat KO growth 66.7.
For COC(=O)c1cc(C(O)(C(=O)OC)C(F)(F)F)c(/N=C/N(C)C)s1 (stereo not given) the results were Autophagy HCS inactive, PTEN del growth 107.2, L major viab -1.1, Insulin prom up -0.1 and bCat KO growth 107.8.
`CCN(CC)CCCOC(=O)C(OC)(c1ccccc1)c1ccccc1` gave Autophagy HCS inactive, PTEN del growth 96.6, L major viab 100.2*, INS promoter inh -26.9 and bCat KO growth 102.5.
For CN(C)c1cccc2c(C#N)ccc(N(C)C)c12 the results were Autophagy HCS inactive, L major viab 17.1, Insulin prom up 0.68 and INS promoter inh 86.7*.
CN1/C(=C\C=C2C(=O)NC(=O)NC2=O)C(C)(C)c2ccccc21 was read as Autophagy HCS inactive, L major viab 2.4, Insulin prom up 1.43 and INS promoter inh 0.0.
CCOC(=O)C1(CCc2ccccc2)CCN(Cc2cccc3cnccc23)CC1 was read as Autophagy HCS inactive, L major viab 82.2* and Insulin prom up -0.79.
CC1(c2ccc(Cl)cc2Cl)OCC(Cn2cncn2)O1 (stereo not given) was read as Autophagy HCS inactive, L major viab 3.2 and Insulin prom up -0.61.
Screening Cc1ccc[n+](CC(O)Cn2c3ccccc3c3ccccc32)c1 (stereo not given) returned Autophagy HCS inactive, PTEN del growth 91.2, L major viab -4.2, Insulin prom up 0.57, INS promoter inh -106.2 and bCat KO growth 99.2.
CCOP(=O)(OCC)C(O)c1ccc(OC)cc1 (stereo not given) was read as Insulin prom up -0.06.
`CCN1C(=O)/C(=C\c2ccc([N+](=O)[O-])s2)C(=O)NC1=S` gave Autophagy HCS inactive, L major viab 99.4* and INS promoter inh -60.0.
Cc1ccc(CNCCc2ccccc2F)cc1 was read as Autophagy HCS inactive, PTEN del growth 98.2, L major viab 6.5, Insulin prom up 0.08, INS promoter inh -7.4 and bCat KO growth 100.6.
For CCN(CC)CCOC(=O)C(O)(c1ccccc1)c1ccccc1 the results were Autophagy HCS inactive, PTEN del growth 96.0, L major viab -3.8, INS promoter inh -59.1 and bCat KO growth 85.3.
`CCOC(=O)C1(CCc2ccccc2)CCN(Cc2csc(C(C)=O)c2)CC1` gave Autophagy HCS inactive, L major viab 82.9* and Insulin prom up 0.75.
CCOC(=O)C1(CCc2ccccc2)CCN(Cc2cccc3c2OCO3)CC1 was read as Autophagy HCS inactive, L major viab 79.4* and Insulin prom up -1.11.
For CN(C(=O)Oc1ccc(Cl)c2cccnc12)c1ccccc1 the results were Autophagy HCS inactive, PTEN del growth 100.5, L major viab 53.5*, Insulin prom up -0.66, INS promoter inh -66.7 and bCat KO growth 104.5.
`Cc1cccc(N2C(=O)NC(=O)/C(=C/c3ccc([N+](=O)[O-])o3)C2=O)c1` gave Autophagy HCS inactive, PTEN del growth 88.3, L major viab 13.3, Insulin prom up 1.14, INS promoter inh 12.5 and bCat KO growth 86.0.
For COCCN1C(=O)/C(=C/c2c(OC)cc(OC)cc2OC)C(=O)N(c2ccccc2)C1=O the results were Insulin prom up -0.2.
`CCN(CC)c1ccc(CN(C)CCc2ccc(OC)c(OC)c2)cc1` gave Autophagy HCS inactive, PTEN del growth 74.5, L major viab 62.7*, Insulin prom up -0.79 and bCat KO growth 82.4.
Screening Fc1ccc2c(c1)nnn2C1CCN(Cc2ccccc2)CC1 returned Autophagy HCS inactive, PTEN del growth 96.3, L major viab 74.5*, Insulin prom up 0.78 and bCat KO growth 93.1.
NC(=O)C1(N2CCCCC2)CCN(Cc2ccccc2)CC1 was read as Autophagy HCS inactive, PTEN del growth 92.0, L major viab -2.0, Insulin prom up -0.08, INS promoter inh -48.1 and bCat KO growth 92.6.
Screening CCN(CC)c1ccc(CNCCc2ccccc2F)cc1 returned Autophagy HCS inactive, L major viab 94.2* and Insulin prom up -0.13.
COc1ccc(CNC(C)Cc2cccs2)cc1 (stereo not given) was read as Autophagy HCS inactive, L major viab 76.8* and Insulin prom up -0.73.
For Nc1ccccc1-[n+]1c(-c2ccccc2)cc(-c2ccccc2)cc1-c1ccccc1 the results were Insulin prom up -2.62.
Fc1ccccc1CCNCc1cccc2ccccc12 was read as Autophagy HCS inactive, PTEN del growth 73.7, L major viab 77.4*, Insulin prom up 0.37, INS promoter inh -80.6 and bCat KO growth 75.0.
Screening Clc1ccc(OCC#CCN2CCCCCC2)cc1 returned Autophagy HCS inactive, L major viab 85.1* and Insulin prom up -0.41.
CCCC1COC(Cn2cncn2)(c2ccc(Cl)cc2Cl)O1 (stereo not given) was read as Autophagy HCS inactive, PTEN del growth 66.8, L major viab 91.7*, Insulin prom up 0.02, INS promoter inh 18.9 and bCat KO growth 70.3.
O=C(c1cc2cc3ccc(Cl)cc3nc2o1)N1CCC2(CC1)OCCO2 was read as Autophagy HCS inactive, PTEN del growth 90.4, L major viab -3.8, Insulin prom up -0.1, INS promoter inh 84.4* and bCat KO growth 90.5.
`CCOC(C(=O)OCC(O)CN(CC)CC)(c1ccccc1)c1ccccc1` (stereo not given) gave Autophagy HCS inactive, PTEN del growth 93.9, L major viab 100.4*, Insulin prom up -0.25, INS promoter inh 63.6 and bCat KO growth 86.3.
For COc1ccc(OCC#CCN2CCC(C)CC2)cc1 the results were Autophagy HCS inactive, L major viab 22.8, Insulin prom up 0.1 and INS promoter inh -23.5.
For CCOC(=O)C1=C(C)OC(N)=C(C(=O)OCC)C12C(=O)Nc1ccc(Br)cc12 (stereo not given) the results were Autophagy HCS inactive, PTEN del growth 97.2, L major viab 50.6*, Insulin prom up -0.13, INS promoter inh 0.0 and bCat KO growth 93.3.
COc1ccc(-n2c(O)c(C(C)=NCCN3CCNCC3)c(=O)[nH]c2=O)cc1 was read as Autophagy HCS inactive, PTEN del growth 95.3, L major viab -2.5, Insulin prom up -0.41 and bCat KO growth 94.8.
`CC(C(=O)c1c[nH]c2ccccc12)N1CCN(C(=O)c2ccco2)CC1` (stereo not given) gave Insulin prom up 0.49.
